Several values for one entry are separate records, joined by “and”; a condition that tells them apart may be missing. Equal entries are not always repeated. Compounds without any hit were thinned out: in the full panel of roughly 83,000, 20% have a hit.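 96-well plates, one dose, 48 hours. Percent growth reported; active if below 10.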 Values without a mark were called inactive. Activity calls are given as the source filed them.
test system: MDA-MB-468 breast; test: NCI-60 one-dose screen, 48 h (100 = growth as untreated, 0 = no growth, -100 = all killed); settings: 10 µM unless noted

| Compound | growth |
| --- | --- |
| CC(=O)CC(c1ccc([N+](=O)[O-])cc1)c1c(O)c2ccccc2oc1=O (stereo unspecified) | 104% |
| COc1cc(OC)cc(N2C(=O)N(Cc3ccc(C(C)(C)C)cc3)c3ccccc3S2(=O)=O)c1 | 51.8% |
| O=C(Nc1ccc(-n2cc(-c3ccncc3)c(-c3ccc(Cl)c(O)c3)n2)cc1)c1ccc(Cl)c(Cl)c1 | 54.2% |
| Cc1cc2c(-c3nc4ccccn4c3Nc3cccc4ccccc34)c(O)c(O)cc2c(O)c1-c1c(C)cc2c(-c3nc4ccccn4c3Nc3cccc4ccccc34)c(O)c(O)cc2c1O | 17.4% |
| O[C@H]1CO[C@H]2[C@@H]1OC[C@@H]2Oc1ccc(Nc2nc(Nc3ccc(F)c(Cl)c3)ncc2F)cc1Cl | 97.6% |
| Fc1cc(-c2cnc3nonc3n2)c(Cl)cc1Cl | 61.8% |
| NC(=S)N/N=C(/c1ccccc1)c1ccccc1N | 18.4% |
| COc1cccc(Nc2ccnc3[nH]c4ccc([N+](=O)[O-])cc4c23)c1 | 23.1% |
| Cc1ncc(C(=O)Nc2ccc(CN3CCN(C)CC3)c(C(F)(F)F)c2)cc1C#Cc1cncc2ncccc12 | 99.3% |
| COc1cc(/C=C\c2cc(/C=C\c3ccc(O)c(OC)c3)n(C(=O)CNc3ccccc3OC)n2)ccc1O | 95.8% |
| O=C(Nc1ccccc1C(=O)N/N=C(\c1ccccc1)c1ccccn1)c1ccc(F)cc1 | 5.1% (active) |
| CC(=O)c1nnn(-c2c(C(=O)n3nc(C)cc3C)sc(=S)n2-c2ccccc2)c1C | 96.8% |
| C=CCc1cc(OC)c(O)c(OC)c1 | 112% |
| O=S(=O)(c1ccccc1)N1CCCc2ccccc21 | 104% |
| O=C1OCC2=C1C(c1cccc(F)c1)c1cc3c(cc1N2CCO)OCO3 (stereo unspecified) | 8.27% (active) |
| C#CCOc1ccc2ncnc(N3CCN(C(=O)CCl)CC3)c2c1 | -9.23% [8.25 µM] (active) |
| C[C@@H]1CN(c2ccc3ncc(C#Cc4cncc(C(=O)Nc5ccc(CN6CCN(C)CC6)c(C(F)(F)F)c5)c4)n3n2)C[C@H](C)O1 | -76.7% (active) |
| COc1ccc(-c2cn[nH]c2-c2cc(OC)c(OC)c(OC)c2)cc1N | -13.3% (active) and -29.2% (active) |
| O=C1C=C(O)C(=O)C=C1O | 115% |
| O=C1c2ccccc2C(=O)c2c1ccc1[nH]c(-c3cccs3)nc21 | 99.6% |
| C=C1C(=O)O[C@H]2[C@H]1CC/C(COC(=O)/C=C\C(=O)NCc1ccc(Cn3c(=O)sn(CCCCC)c3=O)cc1)=C\CC[C@@]1(C)O[C@@H]21 | 47% |
| C=C(C)[C@@H]1CC[C@]2(CN)CC[C@]3(C)[C@H](CC[C@@H]4[C@@](C)(CCCN)[C@H](C(=C)C)CC[C@]43C)[C@@H]12 | 84.7% |
| CC(=O)NC(CCc1ccc(Cl)c(Cl)c1)c1cccc(O)c(=O)c1 (stereo unspecified) | -31.6% (active) |
| COc1nc2c(c(=O)[nH]1)C(c1ccc(Oc3ccnc4cc(Cl)ccc34)c(OC)c1)C=C(c1cc(OC)c(OC)c(OC)c1)N2 (stereo unspecified) | 92.1% |
| CN1CNC(=O)NC1 | 102% and 96.9% |
| COc1cc2c(cc1[N+](=O)[O-])-c1ccc([N+](=O)[O-])cc1/C2=N\O | 49.4% |
